Structures are written as SMILES. Among all 340,000 compounds or so, about 120 (0.035%) were called active.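 Rule for the calls: active = mean replicate inhibition at least 50% and at least half of replicates individually reaching 50%; inconclusive = only one of the two criteria met; inactive = neither criterion met.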 The sample as a whole holds a higher share of actives than the screen did.

A short description of the experiment: blockers of twin-arginine translocation in E. coli – MC4100, TorA-mCherry reporter, fluorescence, single point, primary screen (AID 488895).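 Note: exported cargo escapes ClpAP degradation while cytoplasmic cargo is degraded and loses fluorescence; 0% = median of neutral control wells and 100% = median of NaSCN control wells.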 To be noted: E. coli MC4100 TorA-mCherry Tat export, at 10 µM, stronger effect = higher value.
Usually inhibition stands for the relative decrease from the control value, in per cent. For the compound `CCSc1sc(CC)cc1C=O`, the inhibition was -5.06% (inactive).

For `O=C(Nc1nnc(C2=COCCO2)o1)c1ccc([N+](=O)[O-])s1`, the inhibition was -7.65% (inactive).

As for `CCC(C)(C(=O)NC1CCCCC1)N(C)C(=O)c1ccc2c(c1)OCO2` (stereo not given), the inhibition is 4.87% (inactive).

`Cc1ccc(/C=N/NC(=O)COc2ccccc2-c2ccccc2)cc1`: the inhibition was 0.565% (inactive).

For the compound `CS(=O)(=O)N(CC(=O)N1CCOCC1)c1ccc2c3c(cccc13)CC2`, the inhibition is 2.34% (inactive).

In the case of `O=C(c1cc2ccccc2s1)N1CCN(c2ccccn2)CC1`, the inhibition was -5.47% (inactive).

For the compound `O=C1NCCn2nc3ccccc3c21`, the inhibition was -31.2% (inactive).

As to `Cn1c(SCC(=O)N2CCCCC2)nc2c(c1=O)SCC2`, the inhibition is 1.18% (inactive).

As to `OC(COc1ccc(F)cc1Cl)CN1CCc2ccccc2C1` (stereo not given), the inhibition was 3.62% (inactive).

As to `O=C(NCc1ccccc1)c1onc(CSc2ccncc2)c1C(=O)NCc1ccccc1`, the inhibition was 4.39% (inactive).

For the compound `CC1Cc2ccccc2N1C1=CC(=O)CC(C)(C)C1` (stereo not given), the inhibition was -0.619% (inactive).

`CC1CCN(C(=S)NC2CC3CCC2C3)CC1` (stereo not given): the inhibition was -4.26% (inactive).

As for `O=[N+]([O-])c1ncc(Br)cc1Nc1ccccc1`, the inhibition was -4.47% (inactive).

For the compound `Cc1cc(C)c(OCCN2CC(C)OC(C)C2)c(Br)c1` (stereo not given), the inhibition is 24.1% (inactive).

For `COc1ccccc1NC(=S)N1CCN(c2ccc(F)cc2)CC1`, the inhibition was 1.21% (inactive).

As for `COCCCC1CCN(C(=O)C2CCC(=O)N(C3CCCCCC3)C2)CC1` (stereo not given), the inhibition is 1.02% (inactive).

For `Cn1cc(CN2CCCCC2c2ccccn2)c(-c2ccc3c(c2)OCCO3)n1` (stereo not given), the inhibition is 3% (inactive).

Regarding `Cc1noc(C)c1CSCC(=O)Nc1ccc(Br)cc1Cl`, the inhibition is -0.881% (inactive).

For the compound `COC(=O)C1CCN(CC(N)=O)CC1`, the inhibition is -3.53% (inactive).

On to `CN(C)[C@@H]1C(=O)C(C(N)=O)=C(O)[C@@]2(O)C(=O)C3=C(O)c4c(O)ccc(Cl)c4[C@@H](O)[C@H]3C[C@@H]12`, for which the inhibition is 151% (active).

As for `Cc1ccc(NC(=S)NC(NC(=O)Cc2cccc3ccccc23)C(Cl)(Cl)Cl)cc1` (stereo not given), the inhibition is -13% (inactive).

Regarding `CCC(C)Sc1nc(C)nc2c1c(=O)n(C)c(=O)n2C` (stereo not given), the inhibition is -2.92% (inactive).

Turning to `Cc1cc(C(F)F)n2nc(C(=O)Nc3ccc(S(=O)(=O)NC45CC6CC(CC(C6)C4)C5)cc3)nc2n1`, the inhibition is 10.1% (inactive).

Regarding `CCC(=O)N1c2ccccc2NC2=C(C(=O)CCC2)C1c1ccco1` (stereo not given), the inhibition is -4.89% (inactive).

For `O=C(COC(=O)c1ccc(N2CCCC2=O)cc1)c1ccc(OC(F)F)cc1`, the inhibition is 6.18% (inactive).

As for `COc1cc(C2C(C#N)=C(C)NC3=C2C(=O)CC(C)(C)C3)ccc1O` (stereo not given), the inhibition was 4.04% (inactive).

Regarding `CN1CCN(S(=O)(=O)c2ccc(N3CCN(c4ccccc4O)CC3)c([N+](=O)[O-])c2)CC1`, the inhibition is -4.89% (inactive).

As to `COC(=O)c1ccc(CN(c2ccccc2OC)S(=O)(=O)c2cccs2)o1`, the inhibition is 22.7% (inactive).

`O=C(CCc1[nH]c2ccccc2c1Sc1ccccc1)N(CCO)CCO`: the inhibition is -4.7% (inactive).

For `O=C(CNC(=O)c1cc(S(=O)(=O)N2CCOCC2)ccc1N1CCCC1)Nc1ccc(F)c(F)c1`, the inhibition is -7.06% (inactive).

With `COc1ccc(C(=O)N/N=C(\C)CC(=O)Nc2ccc(Cl)cn2)cc1`, the inhibition is -26.7% (inactive).

With `CCCCCCCCCCCCC(NC(C)=O)(C(=O)OCC)C(=O)OCC`, the inhibition is 7.11% (inactive).

For `COc1cc(OC)cc(C(=O)NC2CCN(C(=O)N3c4ccccc4Sc4ccccc43)CC2)c1`, the inhibition is 9.12% (inactive).

Regarding `COc1cc(C2OC(c3cc(OC)c(OC)c(OC)c3)C(C)C2C)cc(OC)c1OC` (stereo not given), the inhibition is -3.59% (inactive).

As to `COC(=O)c1cc2n(n1)CCCNC2=O`, the inhibition is -2.39% (inactive).

As for `COCCN1C(=O)C(=O)/C(=C(/O)c2ccc(S(=O)(=O)N3CCCCC3)cc2)C1c1ccc(OC)c(OC)c1` (stereo not given), the inhibition was -4.83% (inactive).

On to `CCn1cc(/C=C(\NC(=O)c2cc(OC)c(OC)c(OC)c2)C(=O)N2CCN(C)CC2)c2ccccc21`, for which the inhibition was 6.75% (inactive).

As for `COc1cc2c(cc1OC)C(c1ccccc1Br)NC(=O)C2` (stereo not given), the inhibition is 4.97% (inactive).

For the compound `COc1ccccc1N1CCN(C(=O)C2Cc3ccccc3CN2C(=O)c2ccco2)CC1` (stereo not given), the inhibition was -8.37% (inactive).

With `CCc1ccc(NC(=O)c2ccc(Cn3cc([N+](=O)[O-])cn3)cc2)cc1`, the inhibition was 1.09% (inactive).

With `O=C(NCCO)C(=O)NCC(c1ccc2c(c1)OCO2)N1CCN(c2ccc(F)cc2)CC1` (stereo not given), the inhibition was 0.936% (inactive).

As to `O=C(NC(=S)NC1CCSC1=O)c1ccccc1F` (stereo not given), the inhibition was -9.37% (inactive).

For `Cc1cccc(NS(=O)(=O)c2cc(Cl)ccc2Cl)n1`, the inhibition was 1.57% (inactive).

Regarding `COc1ccc(NC(=O)CSc2nc(NS(=O)(=O)c3ccc(C)cc3)cc(=O)[nH]2)cc1`, the inhibition was 0.509% (inactive).

Take `Nc1nc(Sc2ncccc2[N+](=O)[O-])n[nH]1`: the inhibition was -8.21% (inactive).

With `CC(=O)Nc1ccc(OCCC[n+]2cccc(C(=O)[O-])c2)cc1`, the inhibition is 0.863% (inactive).

Turning to `CCc1c(O)cc2n(c1=O)-c1ccccc1C2(C)C`, the inhibition was -2.57% (inactive).

Turning to `O=C(CN1CCN(S(=O)(=O)c2ccc(F)cc2)CC1)NC1CC1`, the inhibition was 2.17% (inactive).

Turning to `CCCCNC(=O)c1cn(CC)c2cc(N3CCN(C(=O)c4ccco4)CC3)c(F)cc2c1=O`, the inhibition is -4.43% (inactive).

Regarding `CCCCCCn1cc(C(=O)O)c(=O)c2cc(F)c(N3CCCCC3)cc21`, the inhibition was 4.11% (inactive).

As to `CC1(C)O[C@@H]2[C@H](O1)[C@@H](COS(=O)(=O)O)O[C@H]2n1ccc(=O)[nH]c1=O`, the inhibition is -1.01% (inactive).

`CC(OC(=O)c1ccc(-n2cnnn2)cc1)C(=O)NCc1ccccc1` (stereo not given): the inhibition is -2.55% (inactive).

Turning to `CSc1ccc(/C=C/C(=O)NC23CC4CC(CC(C4)C2)C3)cc1`, the inhibition is 1.4% (inactive).

Consider `CC1(C)CC(=O)C(N=Nc2c(F)cccc2F)=C(O)C1`, for which the inhibition is -8.43% (inactive).

For the compound `COc1ccc(-c2nonc2NC(=O)c2oc3ccc(F)cc3c2C)cc1OC`, the inhibition is -6.3% (inactive).

In the case of `C=CCCC(=O)N1C[C@H]2CON(C)[C@H]2C[C@H]1c1cccc(Nc2ccccc2)c1`, the inhibition is 1.87% (inactive).

For the compound `O=C1C=C(c2cccc(Br)c2)C[C@@H](c2ccc(F)cc2)C1`, the inhibition was 18.1% (inactive).

Regarding `CCc1nc(C)cn1S(=O)(=O)c1cc([N+](=O)[O-])ccc1Cl`, the inhibition is -13.2% (inactive).

As for `Cc1c(C)c2cc3c4c(oc3c(C)c2oc1=O)CCCC4`, the inhibition was -3.36% (inactive).

With `COC(=O)c1c(C)oc(C)c1S(=O)(=O)Nc1ccc(C(C)C)cc1`, the inhibition is 8.29% (inactive).

On to `COc1cccc(C(C(=O)NC2CCCC2)N(C(=O)c2ccco2)c2cccc(C(C)=O)c2)c1OC` (stereo not given), for which the inhibition was 7.67% (inactive).

On to `O=C(NCc1ccc(Cl)cc1)c1cc2c(nc3sccn32)s1`, for which the inhibition is -1.5% (inactive).

As to `CCOc1ccc(CCNC(=O)C2CCN(c3ccc(N4CCOCC4)nn3)CC2)cc1OCC`, the inhibition is -3.82% (inactive).

`c1ccc2c(-c3nn4nnnc4c4ccccc34)cccc2c1`: the inhibition was 13.5% (inactive).

`Cc1nc(C(=O)N2CCCC(C(=O)c3ccc(Cl)cc3)C2)cs1` (stereo not given): the inhibition was 0.604% (inactive).

Consider `COc1cc(C2CC(=O)Oc3cc(OC)c(OC)c(OC)c32)cc(OC)c1OC` (stereo not given), for which the inhibition is 0.529% (inactive).

Consider `CCOC(=O)c1sc2nc(C)nc(SCC(N)=O)c2c1C`, for which the inhibition was -4.58% (inactive).

In the case of `CC1(C)C(=O)C2(CCCCC2)C(=O)OC1c1cccs1` (stereo not given), the inhibition was 3.17% (inactive).

In the case of `Cc1ccc(S(=O)(=O)N2CCN(C(=O)COC(=O)CNC(=O)c3ccc(C(C)(C)C)cc3)CC2)c(C)c1`, the inhibition is 6.64% (inactive).

In the case of `COc1ccc(COCCN2CCN(S(=O)(=O)c3ccccc3)CCC2=O)cc1`, the inhibition is 1.02% (inactive).

As to `COc1ccccc1NC(=O)c1cc(N2C(=O)C3C4CCC(C4)C3C2=O)ccc1Cl` (stereo not given), the inhibition is -14.7% (inactive).

In the case of `CC(C)(C)S(=O)(=O)N1Cc2cc(CO)cc(CCO)c2[C@H]1CCO`, the inhibition was -5.8% (inactive).

Take `CCOC(=O)N1CCN(C(=O)c2ccccc2N(Cc2ccccc2)S(=O)(=O)c2ccc(OC)cc2)CC1`: the inhibition is -2.32% (inactive).

In the case of `Cc1ccc(C(=O)NC2CCCC(C)C2C)cc1S(=O)(=O)N1CCCCC1` (stereo not given), the inhibition is -3.8% (inactive).

Regarding `NC(=O)C[C@@H]1NC(=O)CNC(=O)c2cc([N+](=O)[O-])cc(I)c2NCCC(C(N)=O)NC1=O` (stereo not given in full), the inhibition was -3.55% (inactive).

In the case of `COc1ccccc1C(=O)N/C(=C/c1ccc2c(c1)OCO2)C(=O)Nc1cccc(C(=O)O)c1`, the inhibition was 0.855% (inactive).

`CNC(=O)c1nnc(Cc2ccc(Cl)cc2)o1`: the inhibition was -1.7% (inactive).

In the case of `CN(C(=O)CN(CCO)CC(=O)N(C)C(C)(C)Cc1ccccc1)C(C)(C)Cc1ccccc1`, the inhibition was 19.2% (inactive).

For `C=CCn1c(SCC(=O)Nc2ccc(NC(C)=O)cc2)nc2sc(C)c(C)c2c1=O`, the inhibition was -0.334% (inactive).

Consider `CCn1ccnc1CN(C)C(=O)c1ccc2nc(Cc3ccc(OC)cc3)oc2c1`, for which the inhibition is -0.56% (inactive).

For `CC1C(=O)Nc2ccc(S(=O)(=O)N3CCN(c4ccccc4F)CC3)cc2NC1=O` (stereo not given), the inhibition was 2.39% (inactive).

Regarding `CC(=O)NC(C(=O)NCC(N)=O)C(C)C` (stereo not given), the inhibition was -5.64% (inactive).

For the compound `COCCCNC(=O)C1CC(=O)N(CCc2ccccc2)C1` (stereo not given), the inhibition is 4.61% (inactive).

As to `Cc1cc(N2CCCC2=O)cc(C)c1S(N)(=O)=O`, the inhibition was -6.67% (inactive).

As for `CCCNC(=O)N1CCC(c2ccc3c(c2)OCO3)CC1`, the inhibition was 3.31% (inactive).

As for `COC(=O)/C=C(\Oc1ccccc1)C1(O)CCCCC1`, the inhibition is -5.03% (inactive).

On to `CC(C)CC(O)C1CCN(C(=O)CCc2nnc(-c3ccc4c(c3)OCO4)o2)CC1` (stereo not given), for which the inhibition is -2.64% (inactive).

`Cc1ccc(SCC(=O)c2cc(C)c(OC(=S)N(C)C)c(C)c2)cc1`: the inhibition was 5.72% (inactive).

On to `COc1ccccc1N(CCOc1ccccc1)S(=O)(=O)c1ccccc1`, for which the inhibition is 10% (inactive).

With `O=C1C(Cl)=C(Oc2ccccc2)C(=O)c2ccccc21`, the inhibition is -14.1% (inactive).

These data come from PubChem BioAssay AID488895 (Broad Institute, 2010).
